Experimental data from paper PMC11062922 (Nature Chemical Biology, 2023).
Where two headings read alike, the source gives them in different places.

Legend:
AAK1 = tested on: AAK1; parameters: species or system human, MV4-11 + K-562 + COLO205 + SK-N-BE2 + OVCAR-8; conditions: read-out: apparent Kd, n = 1
BMP2K = tested on: BMP2K; parameters: species or system human, MV4-11 + K-562 + COLO205 + SK-N-BE2 + OVCAR-8; conditions: read-out: apparent Kd, n = 1
MELK = tested on: MELK; parameters: species or system human, MV4-11 + K-562 + COLO205 + SK-N-BE2 + OVCAR-8; conditions: read-out: apparent Kd, n = 1
Q6ZSR9 = Q6ZSR9 (human, UniProt Q6ZSR9); parameters: species or system MV4-11 + K-562 + COLO205 + SK-N-BE2 + OVCAR-8; conditions: read-out: apparent Kd, n = 1
CLK1 = tested on: CLK1; parameters: species or system human, MV4-11 + K-562 + COLO205 + SK-N-BE2 + OVCAR-8; conditions: read-out: apparent Kd, compound concentrations: 100 nM and 1000 nM (sheet 'Samples'), n = 1
CLK4 = tested on: CLK4; parameters: species or system human, MV4-11 + K-562 + COLO205 + SK-N-BE2 + OVCAR-8; conditions: read-out: apparent Kd, n = 1
GSK3A = tested on: GSK3A; parameters: species or system human, MV4-11 + K-562 + COLO205 + SK-N-BE2 + OVCAR-8; conditions: read-out: apparent Kd, compound concentrations: 100 nM and 1000 nM (sheet 'Samples'), n = 1
GSK3B = tested on: GSK3B; parameters: species or system human, MV4-11 + K-562 + COLO205 + SK-N-BE2 + OVCAR-8; conditions: read-out: apparent Kd, compound concentrations: 100 nM and 1000 nM (sheet 'Samples'), n = 1
NUAK1 = tested on: NUAK1; parameters: species or system human, MV4-11 + K-562 + COLO205 + SK-N-BE2 + OVCAR-8; conditions: read-out: apparent Kd, compound concentrations: 100 nM and 1000 nM (sheet 'Samples'), n = 1
CSNK2A1;CSNK2A3 = tested on: CSNK2A1;CSNK2A3; parameters: species or system human, MV4-11 + K-562 + COLO205 + SK-N-BE2 + OVCAR-8; conditions: read-out: apparent Kd; compound concentrations: 100 nM and 1000 nM (sheet 'Samples'), CATDS: 0.112951755046268; n = 1
CSNK2A2 = tested on: CSNK2A2; parameters: species or system human, MV4-11 + K-562 + COLO205 + SK-N-BE2 + OVCAR-8; conditions: read-out: apparent Kd; compound concentrations: 100 nM and 1000 nM (sheet 'Samples'), CATDS: 0.17006619432900399; n = 1
PAK4 = tested on: PAK4; parameters: species or system human, MV4-11 + K-562 + COLO205 + SK-N-BE2 + OVCAR-8; conditions: read-out: apparent Kd, compound concentrations: 100 nM and 1000 nM (sheet 'Samples'), n = 1
PKN1 = tested on: PKN1; parameters: species or system human, MV4-11 + K-562 + COLO205 + SK-N-BE2 + OVCAR-8; conditions: read-out: apparent Kd; compound concentrations: 100 nM and 1000 nM (sheet 'Samples'), CATDS: 8.6733801464620904E-3; n = 1
PRKAG1 = tested on: PRKAG1; parameters: species or system human, MV4-11 + K-562 + COLO205 + SK-N-BE2 + OVCAR-8; conditions: read-out: apparent Kd; compound concentrations: 100 nM and 1000 nM (sheet 'Samples'), CATDS: 1.1132465742589101E-2; n = 1
RET = tested on: RET; parameters: species or system human, MV4-11 + K-562 + COLO205 + SK-N-BE2 + OVCAR-8; conditions: read-out: apparent Kd; compound concentrations: 100 nM and 1000 nM (sheet 'Samples'), CATDS: 2.5699150815533801E-2; n = 1
SIK2 = tested on: SIK2; parameters: species or system human, MV4-11 + K-562 + COLO205 + SK-N-BE2 + OVCAR-8; conditions: read-out: apparent Kd; compound concentrations: 100 nM and 1000 nM (sheet 'Samples'), CATDS: 1.23582822640132E-2; n = 1
FLT4 = tested on: FLT4; parameters: species or system human, MV4-11 + K-562 + COLO205 + SK-N-BE2 + OVCAR-8; conditions: read-out: apparent Kd; compound concentrations: 100 nM and 1000 nM (sheet 'Samples'), CATDS: 1.8307563949858899E-2; n = 1
[1] = compound concentrations:100 nM and 1000 nM (sheet 'Samples')

Chain of Q6ZSR9 (Q6ZSR9 whole entry, looked up): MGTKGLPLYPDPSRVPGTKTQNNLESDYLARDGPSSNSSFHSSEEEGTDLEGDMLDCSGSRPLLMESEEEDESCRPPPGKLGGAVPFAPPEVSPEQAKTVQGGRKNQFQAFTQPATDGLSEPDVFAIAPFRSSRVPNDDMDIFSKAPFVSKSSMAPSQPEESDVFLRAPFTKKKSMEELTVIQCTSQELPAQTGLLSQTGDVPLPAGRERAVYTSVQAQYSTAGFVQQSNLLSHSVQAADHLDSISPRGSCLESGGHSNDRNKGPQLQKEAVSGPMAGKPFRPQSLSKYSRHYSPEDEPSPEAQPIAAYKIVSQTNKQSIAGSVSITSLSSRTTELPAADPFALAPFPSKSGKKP

Question: For `Nc1nc(Nc2ccccc2)cc(-c2ccc3c(N)n[nH]c3c2)n1` [GSK2225749A], which potency estimated from few doses (AAK1; [1]) is on record?
Answer: 0.13 µM

Question: What about the potency estimated from few doses (BMP2K; [1]) of the same compound?
Answer: 0.554 µM

Question: What about the potency estimated from few doses (MELK; [1]) of the same compound?
Answer: 0.823 µM

Question: What about the potency estimated from few doses (Q6ZSR9; [1]) of the same compound?
Answer: 0.125 µM

Question: Which potency estimated from few doses (AAK1; compound concentrations: 100 nM and 1000 nM (sheet 'Samples'), CATDS: 2.3873616537329799E-2) does the source give for `c1cnn2ncc(-c3ccnc(Nc4ccc5c(c4)OCCO5)n3)c2c1` [GW806290X] here?
Answer: 1.08 µM

Question: What about the potency estimated from few doses (CLK1; CATDS: 6.6494036250362598E-2) of the same compound?
Answer: 0.106 µM

Question: And the potency estimated from few doses (CLK4; compound concentrations: 100 nM and 1000 nM (sheet 'Samples'), CATDS: 9.8127081360261201E-2)?
Answer: 0.0572 µM

Question: What about the potency estimated from few doses (GSK3A; CATDS: 3.86716280658417E-2) of the same compound?
Answer: 0.308 µM

Question: And the potency estimated from few doses (GSK3B; CATDS: 6.1886578646693099E-2)?
Answer: 0.121 µM

Question: What about the potency estimated from few doses (MELK; compound concentrations: 100 nM and 1000 nM (sheet 'Samples'), CATDS: 1.9268078616401899E-2) of the same compound?
Answer: 2.36 µM

Question: And the potency estimated from few doses (NUAK1; CATDS: 2.7516933063414101E-2)?
Answer: 0.713 µM

Question: What about the potency estimated from few doses (Q6ZSR9; compound concentrations: 100 nM and 1000 nM (sheet 'Samples'), CATDS: 2.3514563204250299E-2) of the same compound?
Answer: 1.13 µM

Question: `CC(C)Nc1cc(-c2ccc3c(N)n[nH]c3c2)nc(N)n1` [GSK2221681A] was tested. Which potency estimated from few doses (AAK1; [1]) did it give?
Answer: 0.149 µM

Question: And the potency estimated from few doses (BMP2K; [1])?
Answer: 0.947 µM

Question: What about the potency estimated from few doses (CLK4; [1]) of the same compound?
Answer: 1.55 µM

Question: And the potency estimated from few doses (MELK; [1])?
Answer: 1.13 µM

Question: What about the potency estimated from few doses (Q6ZSR9; [1]) of the same compound?
Answer: 0.22 µM

Question: Which potency estimated from few doses (AAK1; compound concentrations: 100 nM and 1000 nM (sheet 'Samples'), CATDS: 1.0213142208507E-2) does the source give for `O=C(O)C(F)(F)F.O=c1[nH]ccc2nc(N[C@@H]3CCNC3)nc(Nc3ccc4c(c3)S(=O)(=O)CC4)c12` [GSK2181306A] here?
Answer: 0.8 µM

Question: What about the potency estimated from few doses (BMP2K; compound concentrations: 100 nM and 1000 nM (sheet 'Samples'), CATDS: 1.9243702463248E-2) of the same compound?
Answer: 0.19 µM

Question: And the potency estimated from few doses (CLK4; compound concentrations: 100 nM and 1000 nM (sheet 'Samples'), CATDS: 8.1810149624153006E-3)?
Answer: 1.76 µM

Question: What about the potency estimated from few doses (CSNK2A1;CSNK2A3) of the same compound?
Answer: 0.0113 µM

Question: What about the potency estimated from few doses (CSNK2A2) of the same compound?
Answer: 0.00646 µM

Question: What about the potency estimated from few doses (GSK3A; CATDS: 1.81293399995681E-2) of the same compound?
Answer: 0.213 µM

Question: What about the potency estimated from few doses (GSK3B; CATDS: 1.53717620719534E-2) of the same compound?
Answer: 0.296 µM

Question: What about the potency estimated from few doses (MELK; compound concentrations: 100 nM and 1000 nM (sheet 'Samples'), CATDS: 8.8391559742386702E-3) of the same compound?
Answer: 1.29 µM

Question: And the potency estimated from few doses (NUAK1; CATDS: 6.4011411937308901E-2)?
Answer: 0.0259 µM

Question: And the potency estimated from few doses (PAK4; CATDS: 3.0355378859093798E-2)?
Answer: 0.085 µM

Question: And the potency estimated from few doses (PKN1)?
Answer: 1.38 µM

Question: What about the potency estimated from few doses (PRKAG1) of the same compound?
Answer: 0.629 µM

Question: What about the potency estimated from few doses (Q6ZSR9; compound concentrations: 100 nM and 1000 nM (sheet 'Samples'), CATDS: 1.2146463936907201E-2) of the same compound?
Answer: 0.503 µM

Question: And the potency estimated from few doses (RET)?
Answer: 0.113 µM

Question: What about the potency estimated from few doses (SIK2) of the same compound?
Answer: 0.483 µM

Question: How did the potency estimated from few doses (AAK1; compound concentrations: 100 nM and 1000 nM (sheet 'Samples'), CATDS: 3.8573145954119099E-2) turn out when `COc1cc(Nc2nccc(-c3cnn4ncccc34)n2)cc(OC)c1` [GW801372X] was run?
Answer: 0.184 µM

Question: What about the potency estimated from few doses (BMP2K; compound concentrations: 100 nM and 1000 nM (sheet 'Samples'), CATDS: 1.7916348880173499E-2) of the same compound?
Answer: 1.82 µM

Question: And the potency estimated from few doses (CLK1; CATDS: 0.124159144382542)?
Answer: 0.0182 µM

Question: And the potency estimated from few doses (CLK4; compound concentrations: 100 nM and 1000 nM (sheet 'Samples'), CATDS: 0.10081286200227101)?
Answer: 0.0266 µM

Question: And the potency estimated from few doses (FLT4)?
Answer: 1.65 µM

Question: What about the potency estimated from few doses (GSK3A; CATDS: 2.1356053852556199E-2) of the same compound?
Answer: 0.929 µM

Question: What about the potency estimated from few doses (GSK3B; CATDS: 3.2546275447974102E-2) of the same compound?
Answer: 0.277 µM

Question: What about the potency estimated from few doses (NUAK1; CATDS: 5.2338687670537398E-2) of the same compound?
Answer: 0.0945 µM

Question: And the potency estimated from few doses (PAK4; CATDS: 2.0251882597793001E-2)?
Answer: 1.12 µM

Question: And the potency estimated from few doses (Q6ZSR9; compound concentrations: 100 nM and 1000 nM (sheet 'Samples'), CATDS: 3.9611085380352497E-2)?
Answer: 0.173 µM
